Potency and outcome data for seven molecules are collected here from PubChem BioAssay (Tox21).

Test [1] can be described thus: qHTS assay for small molecules that induce genotoxicity in human embryonic kidney cells expressing luciferase-tagged ATAD5 (AID 651632). Further: nearly all actives have a fitted effect of over 15% in size. The gist of the method: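 HEK293T cells carrying luciferase-tagged ATAD5 were given compound or DMSO vehicle and incubated 16 hr at 37C, 5% CO2. Luciferase activity was read after 30 min at room temperature with Amplite; a rise signals genotoxic stress.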

A short description of test [2]: qHTS assay for small molecule agonists of the p53 signaling pathway - cell viability (AID 651633; calls by dose curve; further: nearly all actives have a fitted effect of over 30% in size; further: potency means the concentration at half of the fitted maximal effect). The gist of the method: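 p53RE-bla cells, seeded at 4,000 per well and rested 5 h at 37 C/5% CO2, received compounds in DMSO for 16 h at 37 C. CellTiter-Glo was then added, and luminescence was read after 30 min at room temperature to gauge cytotoxicity.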
Background: In qHTS, concentration-response curves come from the screen itself.

Test [3] can be described thus: qHTS assay for small molecules that induce genotoxicity in human embryonic kidney cells expressing luciferase-tagged ATAD5 - cell viability (AID 651634; calls by dose curve; further: nearly all actives have a fitted effect of over 25% in size; further: potency means the concentration at half of the fitted maximal effect). The gist of the method:
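HEK293T cells carrying luciferase-tagged ATAD5, 2,000 cells/well, exposed to compound for 15.5 hr at 37C. Viability read as live-cell protease activity by CellTiter-Fluor fluorescence after 30 min at 37C.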

Test [4] in a line: qHTS assay to test for compound auto fluorescence at 590 nm (red) in HepG2 cells (AID 720674). The gist of the method: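 Rose Bengal sodium served as the red fluorophore standard. HepG2 monolayers (overnight attachment, MEM with 10% FBS) were exposed to test compounds for 1 hr at 37 C and read at Ex 540/Em 590 nm.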
The nature of test [5]: qHTS assay to test for compound auto fluorescence at 460 nm (blue) in HEK293 cells (AID 720678). Summed up: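 Measured: blue fluorescence (Ex 405/Em 460 nm) of compound-treated HEK293 cells, incubated overnight at 37C with 5% CO2 and scaled to triamterene equivalents.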
The nature of test [6]: qHTS assay to test for compound auto fluorescence at 590 nm (red) in HEK293 cells (AID 720679). The gist of the method: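 Using HEK293 cells at 2,000 per well, the screen added 23 nL of each compound after cell attachment and incubated overnight (37C, 5% CO2). The plate reader then captured red-label fluorescence, Ex/Em 540/590nm.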
The nature of test [7]: qHTS assay to test for compound auto fluorescence at 535 nm (green) in HEK293 cells (AID 720680).
Test [8] can be described thus: qHTS assay to test for compound auto fluorescence at 460 nm (blue) in HEK293 cell free culture (AID 720681). Summed up:
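Test compounds were pinned into cell-free culture medium (DMEM with 10% FBS) and fluorescence was read directly at Ex/Em 405/460 nm. Signals were expressed as fluorescence equivalents of triamterene, with DMSO vehicle as control.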

Test [9] is described as follows: qHTS assay to test for compound auto fluorescence at 535 nm (green) in HEK293 cell free culture (AID 720682). The gist of the method:
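Intrinsic compound fluorescence is measured in culture medium containing 10% FBS, with excitation at 485 nm and detection at 535 nm, referenced to fluorescein.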

A short description of test [10]: qHTS assay to test for compound auto fluorescence at 590 nm (red) in HEK293 cell free culture (AID 720683). The gist of the method:
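Tox21 10K library compounds were pinned into cell-free DMEM with 10% FBS and fluorescence was read at excitation 540 nm. Activity is expressed as Rose Bengal sodium equivalency.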

Test [11] is described as follows: qHTS assay to test for compound auto fluorescence at 590 nm (red) in HepG2 cell free culture (AID 720684). The gist of the method: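 Red fluorescence (540 nm excitation, 590 nm emission) was measured after compound transfer into cell-free MEM supplemented with 10% FBS. Values are equivalencies against Rose Bengal sodium.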
Test [12] is described as follows: qHTS assay to test for compound auto fluorescence at 460 nm (blue) in HepG2 cell free culture (AID 720685). The gist of the method: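 Compound (23 nL) or DMSO pinned into cell-free MEM with 10% FBS; blue fluorescence read at 405/460 nm excitation/emission, expressed as auto-fluorescence equivalency to triamterene.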
A short description of test [13]: qHTS assay to test for compound auto fluorescence at 535 nm (green) in HepG2 cell free culture (AID 720686).
Test [14] in a line: qHTS assay to test for compound auto fluorescence at 460 nm (blue) in HepG2 cells (AID 720687). Summed up:
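Cells (2,000/well in MEM with 10% FBS) attached overnight at 37 C, then were exposed to compound or DMSO for 1 hr at 37 C, 5% CO2. Fluorescence read at Ex/Em 405/460 nm, expressed as triamterene-equivalent signal.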

Test [15] can be described thus: qHTS assay for small molecule disruptors of the mitochondrial membrane potential - cell viability (AID 720634; calls by dose curve; further: nearly all actives have a fitted effect of over 20% in size; further: potency means the concentration at half of the fitted maximal effect). Summed up:
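HepG2 cells, 2,000 per well, attached overnight, then treated 1 hr at 37 C, 5% CO2. Viability read as ATP by CellTiter-Glo luminescence after 30 min at room temperature. Read in the same wells as the m-MPI membrane-potential dye assay.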

A short description of test [16]: qHTS assay to test for compound auto fluorescence at 535 nm (green) in HepG2 cells (AID 720675).
Test [17] is described as follows: qHTS assay for small molecule disruptors of the mitochondrial membrane potential (AID 720635). Further: potency means the concentration at half of the fitted maximal effect. The gist of the method: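 HepG2 cells (2,000/well) attached overnight at 37C, then took compound for 1 hr at 37C, 5% CO2. Mito-MPS dye was added for 30 min; fluorescence was read at 490/535 nm (monomers) and 540/590 nm (aggregates).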
The target in test [18] is Glucocorticoid receptor (Homo sapiens) (UniProt P04150). The test is described as follows: qHTS assay to identify small molecule agonists of the glucocorticoid receptor (GR) signaling pathway (AID 720691; active means well fitted activation curve with a large enough effect in the signal ratio in the repeat runs, not every such curve was filed as active; the % refers to the signal ratio). The gist of the method:
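GR-bla HeLa cells carrying a GRE-driven beta-lactamase reporter, exposed to compounds for 18 h at 37 C. Reporter activation read as fluorescence after 2 h with LiveBLAzer B/G FRET substrate at room temperature.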

The target is the same in test [19]. As to the kind of experiment: qHTS assay to identify small molecule antagonists of the glucocorticoid receptor (GR) signaling pathway (AID 720692; active means well fitted inhibition curve with a large enough effect in the signal ratio in the repeat runs, not every such curve was filed as active; the % refers to the signal ratio; further: potency means the concentration at half of the fitted maximal effect). Summed up: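 GR-bla HeLa cells carrying a GRE-driven beta-lactamase reporter received compound after 4 h plating, then dexamethasone (5 nM final). After 18 h at 37C, the FRET substrate was loaded for 2 h at room temperature and fluorescence read.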

Test [20] in a line: qHTS assay for small molecule agonists of the p53 signaling pathway (AID 651631; calls by dose curve; further: potency means the concentration at half of the fitted maximal effect; nearly all actives have a fitted effect of over 15% in size). The gist of the method: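 Fluorescence intensity from cleaved LiveBLAzer B/G substrate (2 h, room temperature) served as the signal. Beforehand, HCT-116 reporter cells bearing p53 response elements were treated 16 h at 37 °C with DMSO-dissolved compounds.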

Each structure is given as a SMILES string. “And” between values parts separate entries of the source, which are not always exact repeats. Equal values may be shown once. Records with an inconclusive call do not appear. The source made the active and inactive calls. Unless noted, the call rests on the fitted dose curve; in most records, active means well fitted curve in the direction sought with a large enough effect in the repeat runs; inconclusive means weak or mixed curves; inactive means no such curve, though single readings can be large; an effect the other way counts as inactive or inconclusive.

Glucocorticoid receptor (Homo sapiens), sequence (P04150 whole entry, looked up): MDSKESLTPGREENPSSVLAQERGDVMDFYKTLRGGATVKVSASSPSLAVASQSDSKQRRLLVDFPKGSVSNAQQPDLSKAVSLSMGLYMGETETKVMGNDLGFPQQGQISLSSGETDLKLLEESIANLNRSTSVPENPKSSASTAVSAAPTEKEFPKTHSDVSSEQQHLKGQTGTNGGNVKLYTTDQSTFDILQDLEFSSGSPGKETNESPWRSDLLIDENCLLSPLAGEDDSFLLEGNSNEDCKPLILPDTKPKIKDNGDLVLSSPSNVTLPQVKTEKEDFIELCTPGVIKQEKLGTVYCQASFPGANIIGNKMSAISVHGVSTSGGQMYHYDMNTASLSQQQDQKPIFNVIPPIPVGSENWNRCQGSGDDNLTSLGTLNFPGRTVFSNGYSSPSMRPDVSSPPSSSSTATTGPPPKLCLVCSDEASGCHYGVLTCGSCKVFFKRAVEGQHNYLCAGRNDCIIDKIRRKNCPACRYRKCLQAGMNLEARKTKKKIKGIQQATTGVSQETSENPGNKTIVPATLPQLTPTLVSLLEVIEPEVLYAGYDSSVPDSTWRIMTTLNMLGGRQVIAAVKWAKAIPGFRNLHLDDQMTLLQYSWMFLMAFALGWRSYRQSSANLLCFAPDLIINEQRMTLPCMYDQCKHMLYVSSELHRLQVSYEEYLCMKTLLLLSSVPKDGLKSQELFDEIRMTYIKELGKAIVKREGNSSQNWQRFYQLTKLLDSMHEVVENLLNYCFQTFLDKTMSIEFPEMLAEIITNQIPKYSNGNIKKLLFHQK

As for `CCC1(CCC(C)C)C(=O)NC(=O)NC1=O`, the Potency entry in test [1], in test [2] and in test [3] was “inactive” in each case. In addition, the call in test [4], in [5], in test [6], in test [7], in test [8] and in [9] was inactive. For the same molecule, the call in [10], in [11], in [12], in [13] and in [14] was inactive.
`Cc1cccc(C)c1NC1=NCCCS1`: the Potency entry in [1], in test [2], in test [3] and in [15] was “inactive” each time. Also, the result in [4], in [16], in test [5], in test [6], in test [7] and in [8] was inactive. Also, the molecule was classed as inactive in test [9], in test [11], in [12], in test [13] and in [14].
Take `CCC(C)(C)c1ccc(O)c(C(C)(C)CC)c1`: the Potency result in [1] was “inactive”. Besides, the Potency in test [2] was 21.4 µM (active) and 27.3 µM (active); in test [3] it was 53.9 µM (active); in test [15], 6.04 µM (active); in test [17], 1.52 µM (active) and 1.37 µM (active). The call in test [4], in test [16], in test [5], in [6], in test [7] and in test [8] was inactive. Further, the outcome in test [9], in test [10], in test [11], in [12], in test [13] and in test [14] was inactive.
Consider `O=C(N[C@H]1CN2CCC1CC2)c1ccc2c(c1)OCCO2`, for which the Potency result in test [1], in test [2], in [15], in test [17], in test [18] and in [19] was “inactive” throughout. For the same molecule, the result in test [4], in test [16], in [5], in test [6], in [7] and in test [8] was inactive. Further, the molecule was called inactive in test [9], in test [10], in test [11], in test [12], in [13] and in test [14].
As for `CCC1CCC(=O)O1` (configuration not stated), the Potency result in [1], in test [2], in test [3], in test [15], in [17] and in test [19] was “inactive” in each case. Moreover, the outcome in test [4], in test [16], in test [5], in [6], in [7] and in test [8] was inactive. Further, the result in test [9], in test [10], in [11], in test [12], in test [13] and in test [14] was inactive.
With `O=C(CCl)CCl`, the Potency in [20] is 24.3 µM (active); in test [3], 63.4 µM (active) and 54.5 µM (active); in test [19] it was 43.6 µM (active). Besides, the molecule was classed as inactive in test [4], in test [5], in test [6], in [7], in test [8] and in test [9]. In addition, the outcome in [11], in test [12], in test [13] and in [14] was inactive. Also, in test [18], the Potency result is “inactive”.
With `CC(C)(C)CC(C)(C)c1ccc(O)cc1`, the Potency entry in test [1] was “inactive”. The Potency was 29.8 µM (active) and 30.6 µM (active) in test [2]; 61.1 µM (active) in test [3]; 3.35 µM (active) and 1.72 µM (active) in test [17]. Moreover, the result in test [4], in test [16], in [5], in test [6], in test [7] and in test [8] was inactive. In addition, the molecule was called inactive in [9], in test [10], in test [11], in [12], in test [13] and in test [14].
